ATXN2 expr inh – Primary qHTS for Inhibitors of ATXN expression; HEK-293 ATXN2-luciferase reporter, luminescence, 24 h; Potency, µM (series often up to 57 µM), without a hit: top-dose activity change, negative = inhibition, most hits filed as inhibitors; 0.72% of 360,000 active; note: % is set by controls: 0 for no effect and ±100 for the full control effect; nearly all actives have a fitted effect of over 55% in size
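qHTS (up to 57 uM final) was run with 24 h compound exposure of reporter cells at 37 °C. Each well was multiplexed: SteadyGlo luminescence measured ATXN2-luciferase expression after a fluorogenic Gly-Phe-AFC viability readout (25 uM final).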
ATXN viability – Viability Counterscreen for Primary qHTS for Inhibitors of ATXN expression | 0.49% of 400,000 active | Potency, µM (top dose mostly 56.7 µM), most hits filed as cytotoxic | AID 651635, 2014 | S2 cells (HEK-293 line with an ATXN2-luciferase reporter) viability, CellTiter-Fluor protease fluorescence, 24 h; note: nearly all actives have a fitted effect of over 40% in size
KB-3-1 cytotox – qHTS assay for MDR1-selective chemotherapeutics: Primary screen using the parental adenocarcinoma cell KB-3-1 | KB-3-1 viability, CellTiter-Glo ATP luminescence, 72 h | AID 1347075, 2019 | Potency, µM (top dose mostly 46.1 µM), usual class: cytotoxic | 1.4% of 400,000 active; note: % is set by controls: 0 for no effect and ±100 for the full control effect; nearly all actives have a fitted effect of over 60% in size
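Multi-concentration cytotoxicity screen in KB-3-1 cells grown in DMEM lacking phenol red with 10% FBS. After 72 h at 37 °C with compound, ATP-dependent luminescence was recorded.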
HT1080NT lethal – qHTS for induction of synthetic lethality in tumor cells producing 2HG: qHTS for the HT-1080-NT fibrosarcoma cell line; HT-1080-NT fibrosarcoma viability, CellTiter-Glo ATP luminescence, 48 h; 1.6% of 360,000 active; Potency, µM (series often up to 46.1 µM), inactives show at the highest dose activity, negative = less viability, most hits filed as cytotoxic;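 note: NT is the 2HG producing partner of a matched IDH1 knockdown line; 0% = DMSO-treated cells and -100% = media-only wells without cells; nearly all actives have a fitted effect of over 55% in size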
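Fibrosarcoma NT cells, 750 per well in 5% FBS RPMI, were exposed to compound for 48 hours. Viability: CellTiter-Glo luminescence.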
HT1080 IDH1KD tx – qHTS for induction of synthetic lethality in tumor cells producing 2HG: qHTS for the HT-1080-IDH1KD cell line; Potency, µM (titrated, usually from 46.1 µM), for the others: at the top dose activity, negative = toxicity, most hits filed as cytotoxic; 2% of 360,000 active; AID 686971, 2013; HT-1080 IDH1 knockdown viability, ATP luminescence, 48 h;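 note: 0% = DMSO wells and -100% = cell-free medium wells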
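After a 2 h attachment period, IDH1KD HT-1080 cells took pin-transferred compound for 48 h at 37 °C; ATP-based luminescence after 10 min room-temperature reagent incubation reported viability.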
KB-V1 MDR tox – qHTS assay for MDR1-selective chemotherapeutics: Primary screen using the drug-selected MDR subline cells KB-V1; KB-V1 MDR cells viability, CellTiter-Glo, 72 h; Potency, µM (series often up to 46.1 µM), usual class: cytotoxic; AID 1347076, 2019; 3.4% of 400,000 active; note: % is set by controls: 0 for no effect and ±100 for the full control effect; nearly all actives have a fitted effect of over 60% in size
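KB-V1, DMEM (no phenol red) + 10% FBS; cpd pin-transferred, titration series; 72 h, 37 degrees C; CellTiter-Glo, luminescence. Data normalized, curve-fit.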
* hit, by the source's call; i = inactive; ? = inconclusive; / = not tested or not shown. Rows were chosen to be rich in hits. Some 6.2% of all compounds tested hit in one or more screens of this group. Calls come from the whole dose curve; as a rule, active = well fitted curve in the direction sought with a large enough effect; inconclusive = small, poorly fitted or top-dose-only effect, or another doubt; inactive = no such curve, though single readings can be large; an effect the other way counts as inactive or inconclusive. Potency is the fitted concentration of half-maximal effect.

SMILES	ATXN2 expr inh	ATXN viability	KB-3-1 cytotox	HT1080NT lethal	HT1080 IDH1KD tx	KB-V1 MDR tox
COc1ccc(OC)c(-c2noc(N3CCN(c4cccc(C)c4C)CC3)n2)c1	9.8%	i	?	/	/	?
Cc1cccc(N2CCN(C(c3ccccc3)c3nnc(-c4ccccc4F)o3)CC2)c1C (centres undefined)	2.8%	i	i	/	/	i
COc1cc(/C=C/C(=O)c2ccc(Cl)s2)cc(OC)c1O	?	?	i	?	11.2µM*	?
O=C(CCCC(=O)OCC(=O)c1ccc(Cl)cc1)NC1CCCCC1	10.0%	i	/	1.0%	-0.2%	/
CCn1c(C)c(/C=N/Nc2nc3ccccc3s2)c2ccccc21	24.3%	i	i	3.55µM*	8.91µM*	i
O=S1(=O)CCOC[C@H](Cc2ccccc2)N1Cc1cccc(C(F)(F)F)c1	-14.2%	i	i	-27.9%	-0.4%	?
c1ccc(CSc2nnc(-c3cccs3)n2Cc2ccco2)cc1	1.8%	i	?	-0.1%	-6.3%	?
CCCCNC(=O)c1c(O)c2cccc3c2n(c1=O)CCC3	-3.2%	i	i	7.8%	4.1%	i
COc1ccccc1CN(Cc1nc2ccccc2c(=O)[nH]1)S(=O)(=O)c1ccc2ccccc2c1	?	?	i	?	6.31µM*	13µM*
CCN(CC)S(=O)(=O)c1ccc(C(=O)OCC(=O)N2CCOCC2)cc1	14.8%	i	i	-6.4%	1.1%	i
CCN(CC)S(=O)(=O)c1ccc(-c2nnc(SCC(=O)c3ccc(OC)cc3)o2)cc1	-12.5%	i	i	-1.9%	-0.5%	i
COc1cc(/C=N/NC(=O)c2cc(-c3cccc(Br)c3)nc3ccccc23)cc(OC)c1O	-24.2%	i	?	?	11.6µM*	?
Cc1nnsc1-c1onc(C)c1C(=O)Nc1cc(Cl)cc(Cl)c1	/	?	i	?	?	16.4µM*
COc1cc(NC(=O)c2n[nH]c(=O)c3ccccc23)cc(OC)c1	/	i	i	-1.6%	-3.6%	i
CC(C)(C)CC(=O)Nc1cc(S(=O)(=O)N2CCCCCC2)ccc1Cl	-11.4%	i	i	0.3%	-13.4%	18.4µM*
COC(=O)C1CCC(=O)N1C(c1ccc(OC)cc1)c1cc(OC)c(OC)c(OC)c1 (centres undefined)	4.2%	?	0.82µM*	1.16µM*	?	7.31µM*
CCn1c(=O)c2cc(C(=O)NCCCN(C)Cc3ccccc3)sc2c2ccccc21	?	31.6µM*	?	/	/	i
Cc1cccc(NC(=S)NC2CC3CCCC(C2)N3CC(C)C)c1C (centres undefined)	5.3%	i	i	6.5%	13.1%	20.6µM*
COCc1c(C#N)c(NCCc2ccc(F)cc2)nc(C)c1[N+](=O)[O-]	-17.0%	i	?	2.4%	3.7%	5.17µM*
CCOC(=O)c1cnn(CCOC(=O)c2ccccc2)c1NC(=O)c1ccccc1	1.8%	i	i	-1.2%	-6.0%	10.3µM*
CC(C)Oc1ccc(C(=O)Nc2cc(S(=O)(=O)N3CCOCC3)ccc2N2CCOCC2)cc1	-17.2%	i	?	-18.0%	?	16.4µM*
Cc1ccc(C(=O)Cn2c(=N)n(CCN3CCOCC3)c3ccccc32)cc1	0.1%	i	i	-6.7%	-4.2%	i
Cc1ccc(NC(=O)CSc2nc(C)cc(C)c2C(=O)Nc2cccc(C)c2)cc1	-1.2%	i	i	/	/	i
O=C(c1ccc(-c2nc3ccccc3s2)s1)N1CCOCC1	?	i	?	8.2µM*	?	?
Cc1cc(C)c(NC(=O)Cn2c(=O)n(Cc3ccco3)c(=O)c3ccc(C(=O)NC4CCCC4)cc32)c(C)c1	-0.4%	i	i	/	/	i
SMILES	ATXN2 expr inh	ATXN viability	KB-3-1 cytotox	HT1080NT lethal	HT1080 IDH1KD tx	KB-V1 MDR tox
CC(=O)/C(C#N)=C1\NC(=O)C(Cc2ccc(F)cc2)S1 (centres undefined)	88.8%	i	?	-12.3%	-15.6%	i
COc1ccccc1C1c2ccc3ccccc3c2Oc2ncn(CCN(C)C)c(=N)c21 (centres undefined)	25.1µM*	22.4µM*	?	10.3µM*	8.2µM*	?
COc1ccc(-n2c(CNC(=O)c3cccc4ccccc34)nnc2SC)cc1	/	i	/	/	/	/
O=[N+]([O-])c1cc(F)c2cccnc2c1O	/	?	?	-26.1%	?	i
O=C(CCn1cnnn1)NC1CCCN(Cc2ccccc2F)C1 (centres undefined)	-3.5%	i	i	1.0%	-0.9%	i
COc1cccc(NC(=O)c2oc3ccccc3c2NC(=O)c2ccccc2C)c1	-6.4%	i	i	/	/	i
Cc1ccc2nc(C3CCCCC3)c(CC(C)(C)C)n2c1	-32.1%	22.4µM*	i	16.4µM*	?	i
ClC(Cl)(c1nnnn1-c1ccccc1)c1nnnn1-c1ccccc1	?	?	i	?	6.51µM*	i
Brc1ccc(OCc2nc(-c3ccccn3)n[nH]2)cc1	-10.1%	i	i	-27.4%	?	i
CC(C)[C@H](NC(=O)c1cccc(S(=O)(=O)N2CCOCC2)c1)C(=O)Nc1nc2ccccc2s1	14.6%	?	?	2.4%	-2.3%	?
Cc1cc(F)ccc1S(=O)(=O)N1CCCCC1CCNC(=O)C(=O)NCCN1CCOCC1 (centres undefined)	-9.9%	?	i	6.1%	-1.0%	16.4µM*
O=c1cc(-c2c(F)c(F)c(F)c(F)c2F)oc2ccccc12	22.4µM*	?	i	?	?	i
O=C1C(Cl)=C(Nc2ccc(O)cc2)C(=O)c2ccccc21	15.8µM*	15.8µM*	?	6.51µM*	16.4µM*	?
